# Source: PubChem BioAssay (National Center for Advancing Translational Sciences (NCATS))
# The full list was thinned out, with hits kept by preference.
# Methyltransferases = Primary Screen for Target Class Profiling of Small Molecule Inhibitors of Methyltransferases. purified enzyme, MTase-Glo SAH luminescence; stronger effect = lower value. 25,000 compounds, 3.9% hits. calls only at 40 µM; call rule not given here
#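 Each enzyme was assayed with SAM and its substrate. SAH formation detected by MTase-Glo luminescence; single-point 40 uM screen[…].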
# MTase-Glo ctr = counter-screen for methyltransferase inhibitors: coupling enzymes without methyltransferase; shares compounds with Methyltransferases; MTase-Glo coupled enzymes, SAH conversion luminescence, no MTase; Potency, µM (top dose mostly 57.3 µM), for inactives: top-dose activity change, negative = inhibition, most hits filed as inhibitors; 180 compounds, 6% hits; active = well fitted inhibition curve with a large enough effect; inconclusive = small, poorly fitted or top-dose-only effect; note: potency is the fitted concentration of half-maximal effect
# Numbers without * were called inactive; i = inactive; ? = inconclusive; + = active, no number; [ ] = another dose, or the depositor's remark. % is set by controls: 0 for no effect and ±100 for the full control effect.
SMILES,Methyltransferases,others
Cc1ccc(C)c(N2C(=O)c3cc4ccccc4n3CC2(C)C(=O)NCCC(C)C)c1 (configuration not stated),i,
Cc1cccc(Cn2nc3n(C)c(=O)c4ccc(C(=O)NCC(C)C)cc4n3c2=O)c1,i,
CC(C)OCCCn1c(=O)c2ccccc2n2c(SCC(=O)Nc3ccc(F)cc3)nnc12,i,
Cc1ccc(Cn2c(=O)c3ccc(C(=O)NC4CCCCC4)cc3n3c(=O)n(C)nc23)cc1,i,
COc1ccccc1CNC(=O)C1(C)Cn2cnc(C(=O)Nc3cccc(Cl)c3C)c2C(=O)N1C1CC1 (configuration not stated),i,
COc1ccc(-c2[nH]ncc2CN2CC[C@H]3CC[C@@H](C2)N3)cc1,+,MTase-Glo ctr=-2%
Cc1cc2c(cc3n2CC(C)(C(=O)NC2CCCCC2)N(Cc2cccs2)C3=O)o1 (configuration not stated),i,
COc1cccc(CN2CCCC3(CCN(c4cc(C)nc(N)n4)C3)C2)c1OC (configuration not stated),+,MTase-Glo ctr=-1%
CCNc1nccc(N2CCC(CC(=O)N3CCN(c4ccccc4F)CC3)CC2)n1,+,MTase-Glo ctr=3%
CCCn1c(=O)c2ccc(Cl)cc2n2c(=O)n(Cc3cccc(Cl)c3)nc12,i,
COc1ccc(NC(=O)c2cc3c(s2)CN(C2CCCC2)C3)c(OC)c1,i,
CC(C)CCNC(=O)C1(C)Cn2nc(C(=O)N3CCN(C)CC3)cc2C(=O)N1C (configuration not stated),i,
Cc1ccccc1CN1C(=O)c2cc(-c3ccccc3)nn2CC1(C)C(=O)NCc1ccccc1 (configuration not stated),i,
Cc1ccccc1CN1C(=O)c2cc3sccc3n2CC1(C)C(=O)NC1CCC(C)CC1 (configuration not stated),i,
Cc1ccccc1CNC(=O)c1cc2n(n1)CC(C)(C(=O)NC1CCCCCC1)N(C)C2=O (configuration not stated),i,
CC(C)OCCCn1c(=O)c2ccccc2n2c(SCC(=O)Nc3ccc4c(c3)OCO4)nnc12,i,
Cc1cnc(C2CC2)n1C1CCCN(Cc2ccccc2)C1 (configuration not stated),+,MTase-Glo ctr=-5%
CCOc1ccc(CN2C(=O)c3cc4ccccc4n3CC2(C)C(=O)NCc2ccccc2)cc1OC (configuration not stated),i,
c1ccc(CC2=NOC3(CCN(Cc4c[nH]c5ccccc45)CC3)C2)cc1,i,
O=C(CCc1nnc2n(Cc3ccc(F)cc3)c(=O)c3ccccc3n12)NCCN1CCOCC1,i,
CN(CC(=O)Nc1ccc(F)cc1F)S(=O)(=O)c1ccc2[nH]c3c(c2c1)CCCC3,i,
CCOc1ccccc1NS(=O)(=O)c1cc2[nH]c(=O)[nH]c2cc1Cl,i,
CCN(CC)c1cc(CCC(=O)N2CCN(c3cccc(OC)c3)CC2)ccn1,+,MTase-Glo ctr=-3%
CCCSCCCN1C(=O)c2ccc(-c3ccco3)n2CC1(C)C(=O)NC1CCCC1 (configuration not stated),i,
CCCn1c(=O)c2cc(Cl)ccc2n2c(=O)n(CC(=O)c3ccc(OC)c(OC)c3)nc12,i,
SMILES,Methyltransferases,others
COc1ccc2cc3n(c2c1)CC(C)(C(=O)NC1CCCC1)N(Cc1ccco1)C3=O (configuration not stated),i,
CC1CCN(S(=O)(=O)c2ccc3c(ccn3CC(=O)NCc3ccc4c(c3)OCO4)c2)CC1,i,
COc1cccc(OC)c1-c1ccc(C[C@H](NC(=O)c2c(Cl)cccc2Cl)C(=O)O)cc1,i,
Cc1cc2c(cc1S(=O)(=O)Nc1cccc(C)c1C)n(C)c(=O)n2C,i,
CCCn1c(=O)c2ccccc2n2c(SCc3ccc(Cl)cc3)nnc12,i,
COc1ccc(CCNC(=O)c2cc3n(n2)CC(C)(C(=O)NC2CCCC2)N(C)C3=O)cc1OC (configuration not stated),i,
CN1C(=O)c2cc(C(=O)N3CCCCC3)nn2CC1(C)C(=O)NC1CCCCCC1 (configuration not stated),i,
CCCn1c(=O)c2cc(F)ccc2n2c(SCc3cccc(C)c3)nnc12,i,
COc1ccc(C(=O)Cn2nc3n(C)c(=O)c4ccc(C(=O)NC5CCCC5)cc4n3c2=O)cc1,i,
C=CCn1c(=O)c2ccc(C(=O)NCC(C)C)cc2n2c(=O)n(CC(=O)Nc3cccc(C)c3)nc12,i,
Cc1ccc(C(=O)Cn2nc3n(CCCOC(C)C)c(=O)c4ccccc4n3c2=O)c(C)c1,i,
Cc1ccc2c(c1)c(-n1cccc1)c1n2CC(C)(C(=O)NC2CCCCC2)N(Cc2cccnc2)C1=O (configuration not stated),i,
O=C(/C=C/c1ccc(O)c(O)c1)OCCc1ccccc1,i,
Nc1nc(NCc2ccc(Cl)cc2Cl)cc(C2CC(O)C2)n1 (configuration not stated),+,MTase-Glo ctr=-3%
COc1ccc(NC(=O)CSc2nnc3n(CCc4ccccc4)c(=O)c4ccccc4n23)cc1,i,
CCC1Oc2ccc(NS(=O)(=O)c3ccc(Cl)cc3)cc2CN(Cc2ccc(F)cc2)C1=O (configuration not stated),+,MTase-Glo ctr=-8%
C=CCn1c(=O)c2ccc(C(=O)NC(C)C)cc2n2c(=O)n(CC(=O)NCCc3ccccc3)nc12,i,
Cc1c(Cl)cccc1NC(=O)N1Cc2c(sc3c2CCCC3)-n2cccc2C1C(C)C (configuration not stated),i,
COC(=O)c1cc2n(n1)CC(C)(C(=O)NC1CCCCCC1)N(c1ccc(OC)cc1)C2=O (configuration not stated),i,
CN(C)CCOCC1(C)COc2ccc(C(=O)Nc3ccc4[nH]ccc4c3)cc2N1 (configuration not stated),+,MTase-Glo ctr=-1%[85.7 µM]
Cc1ccc(Cn2nc3n(C(C)C)c(=O)c4ccc(C(=O)NC5CCCCC5)cc4n3c2=O)cc1,i,
CC(=O)Nc1cccc(-c2cc3c(cn2)CN(Cc2ccccc2)CCN3)c1,+,MTase-Glo ctr=-2%[85.7 µM]
Cn1nccc1-c1cc2c(cn1)CN(Cc1ccncc1)CCN2,+,MTase-Glo ctr=-3%[85.7 µM]
CCn1c(=O)n(CC)c2cc(S(=O)(=O)N3CCN(c4ccc(OC)cc4)CC3)ccc21,i,
COc1ccc2cc3n(c2c1)CC(C)(C(=O)NC1CCCC1)N(Cc1ccc(Cl)cc1)C3=O (configuration not stated),i,
COCCCN1C(=O)c2cc(-c3ccccc3)nn2CC1(C)C(=O)NCc1ccccc1OC (configuration not stated),i,
c1ccc(CCN2CCNc3cc(NCc4cccnc4)ncc3C2)cc1,+,MTase-Glo ctr=?
COc1ccccc1CN1C(=O)c2ccc(-c3ccccc3)n2CC1(C)C(=O)NC1CCCC1 (configuration not stated),i,
COCCCNC(=O)C1(C)Cn2nc(-c3ccccc3)cc2C(=O)N1c1cccc(C)c1C (configuration not stated),i,
